# Out of some 200,000 compounds screened, about 80 (0.04%) were called active.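 The calls were made as follows: active = activation above the mean across all tested compounds plus 3 SD, cutoff set per campaign (cut at about 5.5% in these data); inactive = the rest.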 Many of the other results were omitted from the sample, so actives are more common in it than they were.
# Assay: Hsp70 transcriptional activators, primary screen, cell-based, HeLa, Hsp70 promoter luciferase, luminescence, 10 µM (AID 1203);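 also: 100% = MG132 at 30 µM as the positive control and 0% = DMSO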
# Details: HeLa Hsp70 promoter luciferase reporter, at 10 µM, active compounds read high, scaled: vehicle 0, proteasome-inhibitor control 100%
row,SMILES,activation
1,O=C(Nc1nc(-c2cccnc2)cs1)c1ccccc1F,0.2% (inactive)
2,CC(C)NC(=O)NC(=O)CSc1nnc(-c2ccccc2F)n1N,0.03% (inactive)
3,Cc1cc(C)n2nc(SCC(=O)NC(=O)NCc3ccco3)nc2n1,-0.06% (inactive)
4,CC(C)(C)NC(=O)Cn1cnc2cc([N+](=O)[O-])ccc2c1=O,0.46% (inactive)
5,O=C(COC(=O)CCc1ccc(S(=O)(=O)N2CCOCC2)cc1)Nc1cccc(Cl)c1,-0.33% (inactive)
6,CCCC1NC(=S)NC(C)=C1C(C)=O (configuration not stated),-0.09% (inactive)
7,COc1ccc(NC(=O)/C(C#N)=C\c2cc(OC)c(OCc3ccc(C(=O)O)cc3)cc2Br)cc1,-0.51% (inactive)
8,CC(C)(C)NCCCOc1ccc(Cl)cc1C(C)(C)C,-0.26% (inactive)
9,CC(=O)c1c(C)[nH]c(C(=O)OCC(=O)NCCC(C)C)c1C,-0.33% (inactive)
10,O=C(CC(=O)N/N=C\c1ccc(F)cc1)NCCc1ccccc1,-0.23% (inactive)
11,CCOc1ccc(NC(=O)C2CC(=O)N=C(N)S2)cc1 (configuration not stated),-0.33% (inactive)
12,CC1Cc2ccccc2N1C(=O)CSc1nnc(-c2ccc(S(=O)(=O)N3CCCC3)cc2)n1C (configuration not stated),0.16% (inactive)
13,CCCC(C)C(=O)OCC(=O)Nc1c(Br)cc(C)cc1Br (configuration not stated),-0.19% (inactive)
14,COc1cccc(CNC(=O)CCC2CCCN(C(=O)c3ccoc3C)C2)c1 (configuration not stated),-0.21% (inactive)
15,CC1CC(C)(C)NC(=S)N1CCC(=O)N1CCN(Cc2ccccc2)CC1 (configuration not stated),-0.64% (inactive)
16,O=C(CSc1ccc([N+](=O)[O-])cn1)Nc1ccc(N2CCOCC2)cc1,-0.24% (inactive)
17,CC(C)CC(=O)NC(=S)Nc1ccc(F)cc1F,-0.43% (inactive)
18,O=C(Nc1cccc(Cl)c1)Nc1ccccc1NS(=O)(=O)c1cccs1,-0.23% (inactive)
19,C/C(CC(=O)Nc1cccc(F)c1)=N\NC(=O)C(=O)NC1CCCCC1,-0.18% (inactive)
20,OCCC1CN(Cc2cccc(O)c2)CCN1CCc1ccccc1 (configuration not stated),0.03% (inactive)
21,COc1ccc(N(CC(=O)Nc2ccc(C)cc2C)S(=O)(=O)c2ccccc2[N+](=O)[O-])c(OC)c1,-0.09% (inactive)
22,O=C(NCCOCc1ccc(Cl)cc1)c1ncn[nH]1,-0.36% (inactive)
23,CCC(=O)c1ccc(OCC(O)Cn2nc(C)c(C(C)=O)c2C)cc1 (configuration not stated),0% (inactive)

row,SMILES,activation
1,CC(=C/c1ccccc1)/C=N/NC(=O)c1cc(C)oc1C,0% (inactive)
2,COc1ccc(NC(=O)COC(=O)c2ccc(NS(=O)(=O)/C=C/c3ccccc3)cc2)cc1,-0.47% (inactive)
3,NS(=O)(=O)c1ccc(N=Cc2ccc(Br)s2)cc1,-0.31% (inactive)
4,CCOC(=O)NC(=O)CSc1nnc(SCCC(=O)O)s1,-0.37% (inactive)
5,C/C(=N\Nc1ncc(Cl)cc1Cl)c1cccs1,-0.17% (inactive)
6,CCn1cc(C(=O)Nc2cc(C)ccc2C)c(=O)c2ccc(C)nc21,-0.16% (inactive)
7,Cc1cccc(NC(=S)Nc2ccc3cn[nH]c3c2)c1,-0.39% (inactive)
8,CCOC(=O)CSc1ccccn1,2.15% (inactive)
9,CC(C)(C)c1ccc(NC(=O)COC(=O)CCc2nc3ccccc3c(=O)[nH]2)cc1,-0.35% (inactive)
10,COc1ccc(C(=O)CSc2nnnn2C)c(OC)c1,0.02% (inactive)
11,NNC(=O)c1cnn(-c2ccccc2)c1C(F)(F)F,0.08% (inactive)
12,CCC(=O)OCc1c(C(F)(F)F)nn(C)c1Oc1cccc(C(F)(F)F)c1,-0.27% (inactive)
13,O=S(=O)(ON(c1ccccc1)S(=O)(=O)c1ccccc1)c1ccccc1,-0.24% (inactive)
14,Cc1ccnc(SCC(N)=O)n1,-0.02% (inactive)
15,CCOc1ccc(-c2n[nH]c(C)c2-c2ccccn2)c(O)c1,-0.39% (inactive)
16,CC(=O)Nc1ccc(C(=O)OCC(=O)Nc2ccc([N+](=O)[O-])cc2C(F)(F)F)cc1,-0.04% (inactive)
17,Cc1cc(Cl)ccc1OCCCC(=O)NCc1ccncc1,0.28% (inactive)
18,COCC(C)n1c(C)cc(C(=O)CSc2cc(C)c3ccccc3n2)c1C (configuration not stated),-0.27% (inactive)
19,c1ccc(-n2nnnc2NC2CCCCCC2)cc1,-0.52% (inactive)
20,N=C1C(=O)OCC1c1ccccc1NC(=O)CN1CCCCC1 (configuration not stated),-0.34% (inactive)
21,COc1ccccc1C(=O)CSc1cccc[n+]1[O-],0.19% (inactive)
22,O=C(CCC(=O)c1cccs1)NC1CCCCCC1,-0.2% (inactive)
23,CCN(CC)Cc1nc2sc(C)c(C)c2c(=O)[nH]1,-0.4% (inactive)

row,SMILES,activation
1,Cc1ccc(N(CC(=O)Nc2cc(C)cc(C)c2)S(=O)(=O)c2cccc3nonc23)cc1,-0.31% (inactive)
2,CN1CCN(c2nc(Nc3ccc(O)cc3)nc3ccccc23)CC1,-0.02% (inactive)
3,Cc1ccc(C(=O)NCC(=O)O)s1,0.11% (inactive)
4,COc1ccc2c(CC(=O)OCC(=O)Nc3ccccc3[N+](=O)[O-])coc2c1,-0.38% (inactive)
5,CN(C)c1ccc(C(CNC(=O)c2ccc(F)cc2)c2c[nH]c3ccccc23)cc1 (configuration not stated),-0.32% (inactive)
6,O=C1Oc2ccccc2C(=O)/C1=C/c1ccccc1O,-0.37% (inactive)
7,CC(OC(=O)c1ccccc1N1C(=O)C2C3CCC(C3)C2C1=O)C(=O)c1ccccc1 (configuration not stated),-0.1% (inactive)
8,COc1ccc(NC(=O)/C(Cl)=C(/Cl)S(=O)Cc2ccc(C)cc2)cn1 (configuration not stated),24.9% (active)
9,CC(C)C(=O)Nc1c(O)c2ccccc2[nH]c1=O,-0.15% (inactive)
10,Cc1cc(C)n(CC(=O)Nc2ccc([N+](=O)[O-])cc2)n1,-0.28% (inactive)
11,N#C/C(=C/c1ccc(N2CCCCC2)o1)C(=O)NCCc1c[nH]c2ccccc12,-0.42% (inactive)
12,Fc1cccc(Cc2noc(CN3CCN(c4cnccn4)CC3)n2)c1,0.1% (inactive)
13,CCOC(=O)c1c(CN(C)C)n(-c2ccccc2)c2cc(Br)c(O)cc12,-0.03% (inactive)
14,O=C(NC1CCc2ccccc21)C12CN(Cc3ccccc3)CC1C(c1cccc([N+](=O)[O-])c1)=NO2 (configuration not stated),-0.09% (inactive)
15,O=C(NNC(=S)Nc1ccc(Br)cc1Cl)c1ccco1,-0.21% (inactive)
16,Cc1cc(C)cc(NC(=O)c2cccc(NC(=O)C3C4CC5OC(=O)C3C5C4)c2)c1 (configuration not stated),0.09% (inactive)
17,CC(Oc1ccccc1)C(=O)NN1Cc2ccccc2C1=N (configuration not stated),-0.3% (inactive)
18,O=C1NC2(CCCCCC2)C(=O)N1CCS(=O)(=O)Oc1ccccc1,-0.27% (inactive)
19,CSc1ccc(/C=C/C(=O)NC23CC4CC(CC(C4)C2)C3)cc1,-0.25% (inactive)
20,CN1CCN(C(=O)CCc2nc(-c3ccc(Cl)cc3)no2)CC1,-0.33% (inactive)
21,C/C(=N/OC(=O)c1c(-c2c(F)cccc2Cl)noc1C)c1cnccn1,-0.36% (inactive)
22,CCN(CC)S(=O)(=O)c1ccc(NC(=O)c2cccnc2Cl)c(NC(=O)c2cccnc2Cl)c1,-0.26% (inactive)
23,CC(=O)N1CCN(CC(=O)Nc2ccc(SC(F)F)cc2)CC1,-0.16% (inactive)

row,SMILES,activation
1,OCCC1CN(Cc2ccc3nsnc3c2)CCN1C1CCCCC1 (configuration not stated),-0.14% (inactive)
2,Fc1ccccc1CNC(=S)Nc1ccc(Cl)cc1,-0.2% (inactive)
3,COc1cccc(OCc2cc(/C=N/NC(=O)c3nc(Cl)c(Cl)c(N)c3Cl)ccc2OC)c1,-0.07% (inactive)
4,COc1ccc(CNC(=O)C2CCN(S(C)(=O)=O)CC2)cc1,-0.22% (inactive)
5,CC(=O)c1ccc(NC(=O)C(C)N(C)CC(=O)Nc2ccccc2Cl)cc1 (configuration not stated),-0.06% (inactive)
6,CC[C@H]1OC(=O)[C@H](C)[C@@H](O[C@H]2C[C@@](C)(OC)[C@@H](O)[C@H](C)O2)[C@H](C)[C@@H](O[C@@H]2O[C@H](C)C[C@H](N(C)C)[C@H]2O)[C@](C)(O)C[C@@H](C)[C@@H]2N[C@@H](COCCOC)O[C@H]([C@H]2C)[C@]1(C)O,-0.19% (inactive)
7,N#Cc1c(-c2ccc(F)cc2)nc(-c2ccccc2)[nH]c1=O,-0.14% (inactive)
8,CCc1ccc(NC(=O)C(C)OC(=O)/C=C/c2cccc([N+](=O)[O-])c2)cc1 (configuration not stated),-0.25% (inactive)
9,CC(NC(=O)CC1SC(N)=NC1=O)c1ccccc1 (configuration not stated),-0.02% (inactive)
10,COC(=O)C1=CN(Cc2ccc(OC)c(OC)c2)C=C(C(=O)OC)C1c1cccs1,-0.18% (inactive)
11,OCCC1CN(Cc2cnc(-c3ccccc3)s2)CCN1CCc1ccccc1 (configuration not stated),0.55% (inactive)
12,NC(=O)c1ccc(NC(=O)COC(=O)c2c3c(nc4ccccc24)/C(=C\c2ccc4c(c2)OCO4)CCC3)cc1,-0.43% (inactive)
13,COc1ccc(C(CC(=O)c2ccccc2)S(=O)(=O)c2ccccc2)cc1 (configuration not stated),-0.26% (inactive)
14,Cc1cccc(NC(=S)NC(=O)c2ccc(Br)o2)c1,0.26% (inactive)
15,CSCCC(=O)N1CCCC(CNC(=O)c2ccccc2Cl)C1 (configuration not stated),-0.44% (inactive)
16,Cc1ccccc1NC(=O)Cn1c(=O)n(CC2CCCO2)c(=O)c2ccccc21 (configuration not stated),-0.17% (inactive)
17,COc1ccc2c(c1)CCC/C2=N\OC(=O)c1ccccc1F,0.09% (inactive)
18,O=C(COC(=O)c1cc([N+](=O)[O-])ccc1NCc1ccccc1)NC1CCCCC1,-0.39% (inactive)
19,COCc1c(C(=O)OCc2c(C)noc2C)oc2ccccc12,0.25% (inactive)
20,CSCCC(NC(=O)COc1ccccc1)C(=O)Nc1ccc(C)cc1 (configuration not stated),-0.22% (inactive)
21,COc1ccc(C2CC(c3cccs3)=NN2C(=O)CSc2nnc(N)s2)cc1OC (configuration not stated),-0.12% (inactive)
22,CCOC(=O)NN1C(=O)c2ccccc2NC1c1cccc(O)c1 (configuration not stated),-0.06% (inactive)
23,Cc1nc(S(=O)(=O)c2ccc(Br)cc2)nc2c1CCC2,-0.24% (inactive)

# From PubChem BioAssay AID1203 (The Scripps Research Institute Molecular Screening Center, 2008)
